About 83,000 compounds went through this panel and 20% of them were active in at least one assay; those are over-represented in the sample as a whole.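 Activity criterion: percent growth below 10, measured after cells in 96-well plates were exposed to a single compound concentration for 48 hours.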 Unmarked numbers belong to inactive results. The source made the active and inactive calls.
system: HL-60(TB) leukemia; experiment: NCI-60 one-dose screen, 48 h (100 = growth as untreated, 0 = no growth, -100 = all killed); conditions: 10 µM unless noted

| SMILES | growth |
| --- | --- |
| COC(=O)C(Br)(C(=O)OC)C(Br)C(Br)C(Br)c1ccccc1 (stereo not given) | 7.57% (active) |
| O=c1cc(C(F)(F)F)c2cc(-c3cc4ccccc4c(=O)o3)c(O)cc2o1 | 38.3% |
| O=c1[nH]c(Cc2nc3ccccc3s2)nc2cc(Br)ccc12 | 77% |
| CCC1(CC)C(OC)NC(Br)=C(C#N)C1(C#N)C(N)=O (stereo not given) | 93.1% |
| C[C@H]1C(=O)N2c3ccccc3[C@@]3(O)C[C@@H](n4cnc5ccccc5c4=O)C(=O)N1[C@@H]23 | 64.6% |
| CCCC(=O)CC(=O)c1ccccc1 | 112% |
| Cc1ncc(C(=O)Nc2ccc(CN3CCN(C)CC3)c(C(F)(F)F)c2)cc1C#Cc1c(N)ncc2ccc(F)cc12 | 9.43% (active) |
| Cc1ccc(N=Nc2c(N)nc(N)[nH]c2=O)cc1C | 97.3% |
| CCCCCCCCCCCC1N=C(N)N=C(N)N1c1cccc(Br)c1 (stereo not given) | -53% (active) |
| CCN1CCN(c2nc(C)cc(NCc3cc(Nc4ccnc5cc(Cl)ccc45)ccc3F)n2)CC1 | -7.3% (active) |
| CCN(CC)CCC(CNc1c(C)cnc2cc(Cl)ccc12)c1ccc(Cl)cc1 (stereo not given) | 52.5% |
| O=[N+]([O-])c1c(O)c(Cl)cc(Cl)c1Cl | 92.1% |
| S=C1N(c2ccccc2)CN(C2CCCCC2)CN1c1ccccc1 | 96.1% |
| O=C1/C(=C/c2ccc(O)c(O)c2)COc2ccc(-c3ccccc3)cc21 | -15.8% (active) |
| C=C(C)[C@@H]1CC[C@]2(C)[C@H](C(=O)C=C3[C@@H]4C[C@](C)(C(=O)N5CCN(C)CC5)CC[C@]4(C)CC[C@]32C)[C@@]1(C)CCC#N | -22% [100 µM] (active) |
| Cc1ccc(Nc2nc(N)nc(Nc3ccc4ccccc4c3)n2)cc1 | 22.5% |
| Cc1cc(O)ccc1Sc1ccccc1[N+](=O)[O-] | 115% |
| CC(Cc1ccco1)C(=O)NC(N)=O (stereo not given) | 87.5% |
| CCN1CCN(Cc2ccc(-c3cc4c(N[C@H](C)c5ccccc5)ncnc4[nH]3)cc2)CC1 | 14.5% |
| COc1ccc(-c2cc(-c3cccnc3)nc3sc4c(Cl)nnnc4c23)cc1OC | 85.4% |

| SMILES | growth |
| --- | --- |
| O=C(CCc1nnc(Cn2ccnc2)o1)c1nc2ccccc2[nH]1 | 106% |
| O=C(OCc1ccc2c(Cl)cc(Cl)c(O)c2n1)N1CCNCC1 | 64.5% |
| Cc1ccc2nc(-c3ccc(N(C)C)c(Br)c3)cn2c1 | 36.8% |
| CN=S(=O)(OCCCCCOS(=O)(=NC)c1ccc(C)cc1)c1ccc(C)cc1 (stereo not given) | 70.7% |
| CCCCC(=O)OC1CCCCC1C (stereo not given) | 117% |
| CCCCNc1nc(NN2C(=O)c3cccc4cccc(c34)C2=O)nc(-n2cnc3ccccc32)n1 | 94.2% |
| CC(C)=CCc1cc(O)cc2c1OC(C=C(C)C)C1=C2C(=O)C2=C(C1=O)S(=O)(=O)CCN2 (stereo not given) | -31.5% (active) |
| O=C1C=C(O)c2ccccc2C1=O.[Ag] | 96% |
| COc1cc(NCc2cn(-c3ccc(C(=O)O)cc3)nc2-c2ccc(C(=O)O)cc2)cc(OC)c1OC | 120% |
| O=c1[nH]c(N2CCOCC2)nc2scc(-c3ccccc3)c12 | 103% |
| Brc1ccsc1Br | 102% |
| O=C(Nc1nc2ccccc2s1)c1cc(-c2ccc(F)cc2)n2nc(-c3ccccc3)cc2n1 | 107% |
| Clc1cc(Cl)cc(N2N=C(c3cccc(Nc4ccncc4)c3)CC2c2ccc(Br)cc2)c1 (stereo not given) | 17.3% |
| O=C(CI)NC(=O)NC(=O)NCc1ccccc1 | -10.5% (active) |
| CCCCCCOc1ccc(/C=N/Nc2cc(C)nc3ccc(Cl)cc23)cc1 | 8.19% (active) |
| COc1ccc(/C=N/C2=C(C#N)C(c3ccccc3)c3ccc4ccccc4c3O2)cc1 (stereo not given) | 1.71% (active) |
| O=C(O)c1ccc(CO)o1 | 85.6% |
| CCOC(=O)N1C2CCC(C2)N1C(=O)OCC | 92.4% |
| COc1ccc2[nH]c(-c3ccccc3)cc2c1 | 60.7% |
| N=C(N)c1ccc(-c2ccc(-c3ccccc3)s2)cc1F | -73.1% (active) |

Source: PubChem BioAssay (NCI)
